# In all, about 360,000 compounds went through this assay and about 2,100 (0.58%) were called active. What follows is part of a selection rich in actives, with near analogues and random picks from the rest. Unmarked numbers belong to inactive results.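 Rule for the calls: active = inhibition at 20 µM, scaled to each plate's controls, above about 33% (limit read from the data); inactive = the rest.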
# Molecular target: 26S proteasome non-ATPase regulatory subunit 14 (Homo sapiens) (UniProt O00487)
# Experiment: Rpn11 (PSMD14) deubiquitinase inhibitors, primary screen, biochemical, fluorescence polarization, uHTS (AID 588493)
# Settings: human 26S proteasome, Ub4-pepOG fluorescence polarization; at 20 µM; stronger effect = higher value; 20S core pre-blocked with epoxomicin
# 26S proteasome non-ATPase regulatory subunit 14 (Homo sapiens), sequence (O00487 whole entry, looked up): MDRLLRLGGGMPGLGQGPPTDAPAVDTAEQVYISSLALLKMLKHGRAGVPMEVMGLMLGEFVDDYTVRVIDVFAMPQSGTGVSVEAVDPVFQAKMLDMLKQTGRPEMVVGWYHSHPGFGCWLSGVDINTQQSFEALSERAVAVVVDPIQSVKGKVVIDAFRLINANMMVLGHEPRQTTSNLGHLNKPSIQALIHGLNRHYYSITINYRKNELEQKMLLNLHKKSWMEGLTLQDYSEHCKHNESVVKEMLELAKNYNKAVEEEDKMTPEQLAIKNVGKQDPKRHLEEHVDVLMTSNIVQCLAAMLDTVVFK
row,Structure (SMILES),inhibition
1,Cc1ccc(Nc2ccccc2N)cc1,53% (active)
2,COc1ccc(S(=O)(=O)N(C)C[C@H]2OCc3cnnn3CCCC(=O)N([C@H](C)CO)C[C@H]2C)cc1,-6.2%
3,CN1CCN(c2ccc(NC(=O)c3cc(Cl)c4c(c3)OCCO4)cc2)CC1,-0.3%
4,CSC1=N/C(=C\C=C\c2cccs2)C(=O)S1,41.3% (active)
5,CN1CCNC(=O)C1CC(=O)N1CC=C(c2ccc(F)cc2)CC1 (stereo unspecified),-2.3%
6,CCc1noc(C)c1C(=O)N1CCN(S(=O)(=O)c2cccc(C(F)(F)F)c2)CC1,0%
7,Cc1nc2ccccc2nc(=O)c1NNc1ccc([N+](=O)[O-])cc1,43.9% (active)
8,O=C(Nc1cccc(C(=O)O)c1)/C(=C\c1ccccc1)NC(=O)c1ccc(Br)o1,1.3%
9,O=C(COc1cccc(F)c1)Oc1ccc(C(=O)c2ccccc2)cc1,43% (active)
10,CCC(=O)N1CCC(C(N)=O)(N2CCCCC2)CC1,-4.7%
11,Cc1cc(/C=C2/SC(=O)N(CC(=O)N3CCCC3)C2=O)ccc1N1CCOCC1,59.6% (active)
12,COc1ccc(-c2nc3n(c2Br)CCC3)cc1,6.5%
13,CCN1CCCC1CNC(=O)c1cc2c(=O)n(C)c3ccccc3c2n1C (stereo unspecified),66.2% (active)
14,Cc1nnc(N/N=C/c2ccccn2)[nH]c1=O,6.9%
15,COCC(=O)N1CCCC(C(=O)c2ccc(C(F)(F)F)cc2)C1 (stereo unspecified),-0.9%
16,Cc1ccc(N=Cc2c(O)n(-c3nccs3)c(=O)c3ccccc23)c(C)c1,-26.4%
17,CCOC(=O)c1cc(C(C)C)sc1NC(=O)COC(=O)c1nccnc1N,16.7%
18,CCc1ccc(NC(=O)CS(=O)CC(=O)N2CCN(c3ccccc3F)CC2)cc1 (stereo unspecified),0.4%
19,O=C1C=C(c2cccc(Cl)c2O)C[C@@H](c2ccc(F)cc2)C1,-0.6%
20,CC(=O)c1ccc(NC(=S)N(Cc2ccccc2)C(C)C2CC2)cc1 (stereo unspecified),8.8%
21,CCCn1nc(C(=O)NNC(=O)CSCC(=O)Nc2cc(C)on2)c2ccccc2c1=O,2.6%

row,Structure (SMILES),inhibition
1,Cc1ccsc1/C=C1\SC(N2CCOCC2)=NC1=O,-7.5%
2,COc1cccc(CN(C)CC(=O)Nc2sc3c(c2C#N)CCC3)c1,18%
3,CCC(C)C(CO)NC(=O)/C=C/[C@H]1O[C@@H](n2cnc3c(NC(=O)c4ccccc4)ncnc32)[C@H](O)[C@@H]1O (stereo partly specified),-5.5%
4,CCC(=O)N(C)C(c1ccccc1Cl)c1nnnn1-c1c(C)cccc1C (stereo unspecified),2.8%
5,O=c1c2ccccc2ncn1CCc1ccncc1,1.2%
6,CCCCc1nc(NCCN)c(C#N)c2c1CSC(C)(C)C2,0.8%
7,COc1cccc(NC(=O)C2(C)CCN2C(=O)CCC2CCCC2)c1 (stereo unspecified),-22.2%
8,Nc1nnc(SCCN2C(=O)c3ccccc3S2(=O)=O)s1,-2.1%
9,CCN(CC)C(=O)CSc1nc2ccccc2n1CC(=O)N1CCN(c2ccccc2OC)CC1,34.8% (active)
10,O=C(Nc1cccc(Cl)c1)c1cc(S(=O)(=O)N2CCCCC2)c[nH]1,3.9%
11,COc1ccc(NC(=O)Cn2c(-c3ccc(OC)cc3)cn(-c3ccc(C)cc3)c2=O)cc1,43.4% (active)
12,CCNCc1cc2cc(C)ccc2[nH]c1=O,82.8% (active)
13,CC(C)S(=O)(=O)c1csc(NC(=O)Nc2ccc(Cl)cc2)c1Cl,1.6%
14,CC1(C)NC(=O)N(CCCCSc2ccc(Cl)cc2)C1=O,1.8%
15,CC1CCC2(CC1)NC(=O)N(CC(=O)NCc1ccco1)C2=O (stereo unspecified),7.9%
16,Cc1ccc(S(=O)(=O)N2[C@@H](c3ccc(Br)cc3)C(C(=O)O)=C[C@H]2CC2CCCC2)cc1,14.1%
17,C=CCNC(=O)C1CC=CCC1C(=O)O (stereo unspecified),3.6%
18,CC(C)CC(NC(=O)C1CCCN1C(=O)[C@@H](C)NC(=O)OCc1ccccc1)C(=O)NCC(N)=O (stereo partly specified),-2.1%
19,O=C(CSc1ccc2nnc(-c3ccccc3)n2n1)N1CCCc2ccccc21,39.2%
20,CCN1CCCC1CNC(=O)c1cc2cc(OC)c(OC)cc2[nH]1 (stereo unspecified),-10.4%
21,Cc1cccc(OCC(=O)NCCNC(=O)c2cccnc2)c1,2.9%

row,Structure (SMILES),inhibition
1,COc1ccc(CC(N)c2csc(NC(=O)Nc3ccc(C(C)C)cc3)n2)cc1 (stereo unspecified),2.4%
2,CCCCc1nnc(NC(=O)CS(=O)(=O)Cc2ccccc2)s1,5.2%
3,CCOc1ccc(NC(=O)c2cccc3c2C(=O)N(CC2CCCO2)C3)cc1 (stereo unspecified),-0.9%
4,CCn1c(Cc2ccc(OC)cc2)nnc1SCC(=O)Nc1ccc(N2CCOCC2)cc1,5%
5,CN(C)CCn1c2c(c(SCC(=O)Nc3ccccc3C(F)(F)F)nc1=O)CCCC2,-0.6%
6,CC(=NCc1ccc2c(c1)OCO2)C1=C(O)c2ccccc2C1=O,-6.8%
7,CC1C(=O)N(Cc2cn(Cc3ccco3)nn2)CCS(=O)(=O)N1Cc1ccc(-c2cccc(CO)c2)cc1 (stereo unspecified),4.5%
8,CCOc1ccc(-c2nc(C)sc2CC(=O)O)cc1,-1.6%
9,CN=c1scc(-c2cc(OC)ccc2OC)n1/N=C/c1c(C)[nH]c2ccccc12,56.4% (active)
10,O=C(Nc1ccc(N2CCCC2=O)cc1)c1cncc(Br)c1,-4.8%
11,COC(=O)c1c(CCl)noc1C(=O)NC(C)C,-0.8%
12,O=P(c1ccc2c(c1)OCCO2)(N1CCOCC1)N1CCOCC1,2.8%
13,O=C1Nc2ccc(Br)cc2/C1=N/N=C/C1=C(N2CCOCC2)C(=C\c2ccccc2)/CC1,8%
14,CCCOc1ccc(Cn2c(O)cc(=O)[nH]c2=O)cc1,65.3% (active)
15,CC(C)c1ccc(C=NNc2ccc([N+](=O)[O-])cn2)cc1,3.1%
16,O=C(c1ccc(OC2CCN(C(=O)c3cccnc3)CC2)cc1)N1CCCCCC1,-0.5%
17,O=C(CCS(=O)(=O)c1cccc2nonc12)NCCc1ccccc1Cl,179% (active)
18,COCCCNC(=O)c1ccc(CNS(=O)(=O)c2ccc(NC(C)=O)cc2)cc1,-1.2%
19,COc1cc(=O)[nH]c(=O)n1C(=O)Cc1ccccc1,2.2%
